High-throughput results: PubChem BioAssay, National Center for Advancing Translational Sciences (NCATS)
D1 potentiator = Potentiators of Human D1 Dopamine Receptor: qHTS; D(1A) dopamine receptor (Homo sapiens), P21728; HEK293 TREx D1 cells, calcium flux, dopamine EC20 potentiation; potentiation, % at 10 µM; actives 0.036% (n = 360,000); AID 504651, 2011; in the data active = potentiation above about 30%; also: 0% is about no effect
D3 antag = qHTS of D3 Dopamine Receptor Antagonist: qHTS | D(3) dopamine receptor (Homo sapiens), P35462 | D3R cells, DiscoveRx beta-arrestin luminescence, antagonist mode; active compounds read low | actives 2.5% (n = 360,000) | max response, negative = inhibition, %; in the data active = max response below about -50%; inconclusive = no clear call, values can overlap the other calls; also: % is scaled to controls: 0 for no effect and ±100 for the full control effect
Target sequence (P35462 whole entry, looked up): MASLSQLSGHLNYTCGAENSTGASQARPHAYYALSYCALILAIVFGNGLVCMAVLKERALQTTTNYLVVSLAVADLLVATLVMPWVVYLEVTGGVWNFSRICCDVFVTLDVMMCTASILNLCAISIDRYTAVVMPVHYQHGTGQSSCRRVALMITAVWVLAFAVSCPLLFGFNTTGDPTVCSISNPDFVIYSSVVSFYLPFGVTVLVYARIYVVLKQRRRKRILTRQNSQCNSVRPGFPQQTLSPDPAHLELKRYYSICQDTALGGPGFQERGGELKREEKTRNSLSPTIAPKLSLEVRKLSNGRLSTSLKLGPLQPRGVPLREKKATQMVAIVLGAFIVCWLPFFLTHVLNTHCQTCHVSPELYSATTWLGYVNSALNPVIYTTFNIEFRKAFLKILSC
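Cells plated overnight at 1500 cells/well, then exposed to library compounds with dopamine controls for 90 minutes at 37 degrees C. DiscoveRx reagent added for 30–60 minutes at room temperature; luminescence read, quantitative HTS format.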
D1 antagonist = Antagonist of Human D 1 Dopamine Receptor: qHTS. activity change, negative = inhibition, % at 10 µM. HEK293 TREx D1 cells, calcium flux, dopamine EC80; active compounds read low. D(1A) dopamine receptor (Homo sapiens), P21728. actives 3.2% (n = 360,000); in the data active = activity change below about -30%; also: % is scaled to controls: 0 for no effect and ±100 for the full control effect
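After overnight tetracycline induction at 30 C, force-coupled D1 HEK293 cells took up a no-wash calcium dye at room temperature. Compounds were added and monitored 180 s, and the response to EC80 dopamine was then recorded.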
D1 ag = Allosteric Agonists of the Human D1 Dopamine Receptor: qHTS | D(1A) dopamine receptor (Homo sapiens), P21728 | HEK293 T-REx D1 cells, calcium flux, agonist mode | activation, % at 2 µM | actives 1% (n = 360,000); in the data active = activation above about 30%; also: 0% is about no effect
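Inducible HEK293 T-REx D1 cells, force-coupled to calcium signalling, were plated at 4000 cells/well with tetracycline and held overnight at 30 C. After no-wash calcium dye loading, compound-evoked calcium rise over 180 s flagged agonists.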
D3 ag = qHTS of D3 Dopamine Receptor Agonist: qHTS. max activation, %. D3R DiscoveRx beta-arrestin cells, luminescence, 90 min. actives 0.58% (n = 410,000). D(3) dopamine receptor (Homo sapiens), P35462; in the data active = max activation above about 30%; also: 0% is about no effect
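Agonist-mode cell screen: cells plated at 1500/well and incubated overnight at 37 °C, then exposed to library compounds for 90 min at 37 °C. Detection reagent was added for 30–60 min at room temperature, and luminescence was read.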
Active calls of the source: *; ? = inconclusive; / = not tested or not shown. The list is not random: actives were taken first. Their share in the collection is about 6%.

SMILES	D1 potentiator	D3 antag	D1 antagonist	D1 ag	D3 ag
COc1ccccc1-c1noc(-c2ccc(NCc3ccco3)c([N+](=O)[O-])c2)n1	1	/	-12	5	-6
Cn1c(=O)c2c(-c3ccccc3)n3c(c2n(C)c1=O)C(c1ccco1)Nc1ccccc1-3 (configuration not stated)	2	/	-31*	1	-12
COc1ccc(CNCCS(=O)(=O)NC2CCCC2)cc1	/	-25	/	/	-41
COc1ccc2c(c1)cc1c(=O)n(CC(=O)NCCCc3ccccc3)nc(C)n12	0	/	-16	0	1
Oc1ccc(Cl)cc1/C=N/c1nccs1	1	11	-12	3	-11
COc1ccc(C(=O)C(CN2CCOCC2)c2ccccc2)cc1 (configuration not stated)	-8	-22	-16	0	-17
COc1cc2c(-c3cc(F)cc(F)c3)c(-c3ccsc3)oc(=O)c2cc1OC	-2	1	/	0	25
COc1ccc(CCNC(=S)NC(=O)c2ccc(Br)cc2)cc1OC	1	4	-5	2	5
Cc1ccc2c(c1)c(=O)c(C(=O)c1ccncc1)cn2CC(=O)Nc1ccc(C(C)C)cc1	0	/	3	2	-22
CC(=O)N(C(C)=O)N1C(=O)c2cccc3c(N4CCOCC4)ccc(c23)C1=O	-3	-5	-2	31*	-1
CCOC(=O)c1cccc(NC(=O)CC2C(=O)N(c3ccc(OC)cc3)C(=O)N2C2CCCC2)c1 (configuration not stated)	-4	/	-35*	7	-7
Cc1ccc2c(c1)C(=O)C(=O)N2Cc1ccc(Cl)cc1	/	-64*	/	/	-34
Cc1ccc(Oc2ccc(OCC(=O)NC3CCS(=O)(=O)C3)cc2)cc1 (configuration not stated)	/	3	-48*	36*	-4
COc1ccccc1CNC(=O)c1c(O)nc2c(C)cccn2c1=O	-2	/	6	1	-8
Cc1ccc(-n2nc(C)c3c2OC(N)=C(C#N)C3c2ccncc2)cc1 (configuration not stated)	1	0	9	1	-2
COc1ccc(C(=O)Nc2cccc(/C(C)=N/NC(=O)c3ccc([N+](=O)[O-])cc3)c2)cc1OC	-10	8	-34*	0	6
O=[N+]([O-])c1ccc(C2Nc3cccc4cccc(c34)N2)cc1	0	?	0	0	2
CCC(Sc1nc2cc3c(cc2c(=O)n1CCCCCC(=O)NCc1ccc2c(c1)OCO2)OCO3)C(=O)NCCCOC (configuration not stated)	-3	/	-23	1	11
OC(CCN1CCCCC1)(c1ccccc1)c1ccccc1	-3	-10	8	4	-35
c1ccc(-c2ccccn2)nc1	-3	-12	-14	2	13
N#C/C(=C\c1ccco1)C(=O)NCc1ccccc1	-4	-8	0	0	-1
CC(C)N(CCCNC(=O)c1ccc(CS(=O)(=O)c2c(Cl)cccc2Cl)o1)Cc1ccccc1	-5	-56*	8	0	-14
O=C(COC(=O)Cc1ccc(F)cc1)NCc1ccco1	-1	2	-1	1	2
COc1ccc(-n2ncc(C(=O)NCCCN3CCCCC3)c2C2CCN(C(=O)OC(C)(C)C)CC2)cc1	-3	/	-18	1	2
Cc1cc(Cl)c(OCCOCCN2CCN(C)CC2)c(Br)c1	-1	1	7	4	-22
SMILES	D1 potentiator	D3 antag	D1 antagonist	D1 ag	D3 ag
O=C(c1ccc(F)cc1)C1CCN(C(=O)Nc2ccc(F)cc2)CC1	-10	15	-30*	6	-5
CCN(CC)c1cc2c(c3c1ccn3C)C1CCC2C1 (configuration not stated)	/	-61*	/	/	-19
COc1ccc(NC(=O)COc2ccc(Br)cc2)c(OC)c1	-7	0	-4	7	3
Cc1ccc(CNC(=O)CN2Cc3ccccc3C2=O)cc1	-5	/	-37*	0	-3
Cc1ccc(CNC(=O)CN2CCN(Cc3ccc(C)cc3)C2=O)cc1	-1	6	9	1	-8
O=C(NCCN1CCOCC1)c1cc(-c2ccc(Cl)cc2Cl)on1	6	-19	-34*	1	-5
O=C(NCCc1ccccc1)c1ccccc1C(=O)NCCc1ccccc1	/	1	/	/	3
Cc1ccccc1N1CCN(Cc2c[nH]c3ccccc23)CC1	-7	-86*	-2	19	-26
c1ccc(CN2CCC3(CCCc4ccccc43)CC2)cc1	-6	-105*	-49*	1	-91
N#CNC(N)=Nc1cccc(Cl)c1	-10	7	11	2	-1
CN(C)c1ccc(C=C(c2nnnn2-c2ccccc2)c2nnnn2-c2ccccc2)cc1	-10	9	14	61*	-12
COC(=O)c1c(SC)nc2ccccc2c1OCc1ccc(C)cc1C	-2	/	5	14	16
CC(C)(C)OC(=O)N1CCC(c2c(C(=O)N3CCN(c4ncccn4)CC3)cnn2-c2ccc(F)cc2)CC1	3	/	9	1	6
O=S1(=O)CCOC[C@H](c2ccccc2)N1Cc1cccc(Cl)c1	-5	-59*	2	3	-13
COc1ccccc1CCNC(=O)Cc1c(C)c2cc3c(C(C)(C)C)coc3c(C)c2oc1=O	-2	/	10	3	7
COc1ccc(NC(=S)NCCc2c[nH]c3ccccc23)c(OC)c1	-3	15	-36*	8	-2
CC(C)CCNC(=O)c1ccc(Cn2c(SCC(N)=O)nc3ccccc3c2=O)cc1	-3	/	-15	5	2
O=C(c1cc(C2CCCCN2C(=O)CCCc2ccccc2)on1)N1CCOCC1 (configuration not stated)	/	-51*	/	/	-7
Cc1nc2ccc([N+](=O)[O-])cc2c(=O)n1Cc1ccc(Cl)cc1	-5	121	-22	3	8
O=C(NCc1ccccc1)c1ccc(Cn2c(=O)c3cccn3c3cccnc32)cc1	-2	/	10	3	-8
COc1ccc(Cl)cc1NC(=O)c1ccc2c(c1)CCCN2S(C)(=O)=O	3	/	0	0	7
CCOC(=O)c1c(C)[nH]c(C)c1S(=O)(=O)NCCN1CCN(c2ccccc2F)CC1	-20	-58*	-79*	2	-15
Cc1ccc(/C=C2/NC(=O)N(Cc3ccccc3)C2=O)s1	-1	7	-40*	29	1
